The record followed here is PubChem BioAssay AID1490 (National Center for Advancing Translational Sciences (NCATS), 2009).

About 11,000 (3.5%) of roughly 310,000 compounds were called active. Roughly 4% stayed inconclusive and do not appear here. For the sample, actives were picked, then their nearest neighbours and some compounds at random. A number with no mark means an inactive call. Calls follow the shape of the dose curve; as a rule, active = well fitted inhibition curve with a large enough effect; inconclusive = small, poorly fitted or top-dose-only effect, or another doubt; inactive = no such curve, though single readings can be large or run the other way.
Potency is read from the fitted curve at half-maximal effect.

This experiment concerns the target 4'-phosphopantetheinyl transferase ffp (Bacillus subtilis) (UniProt Q9F4F7). In words: qHTS Assay for Inhibitors of Bacillus subtilis Sfp phosphopantetheinyl transferase (PPTase).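 Also: the enzyme is Sfp with the accession as filed and its product quenches rhodamine fluorescence.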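 As to largest response in the series, negative = inhibition: 0% = enzyme reaction without inhibitor and -100% = no enzyme wells.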 Particulars: Biochemical Sfp PPTase activity. The text has this:
Assay Submitter: Michael Burkart, University of California, San Diego
Screening Center PI: Austin, C.P.
Screening Center: NIH Chemical Genomics Center [NCGC]
The covalent attachment of a phosphopantetheinyl (4'-PP) arm to a variety of synthases and other proteins is a key posttranslational protein modification. The 4'-PP is installed on the proteins post-translationally from coenzyme A (CoA) on a conserved serine residue by action of phosphopantetheinyl transferase (PPTase) enzymes. Phosphopantetheinylation is essential for synthase activity, and removal of the PPTase gene precludes natural product synthesis in microorganisms, or in the case of fatty acid biosynthesis, renders the organism unviable. PPTase enzymes belong to a distinct structural superfamily. Within bacteria, these enzymes are grouped into two classes based upon primary structure, the AcpS-Type and Sfp-Type PPTases.
Sfp-type PPTases, corresponding to an activator of surfactin production in Bacillus subtilis, are responsible for modifying type I polyketide and nonribosomal peptide synthases of prokaryotes. Sfp-type PPTases are responsible for the activation of a variety of pathogen-associated virulence factors. Among these compounds are toxins such as mycolactone from Mycobacterium ulcerans, siderophores such as vibriobactin from Vibrio cholerae or mycobactin from Mycobacterium tuberculosis, as well as the mycolic acids which form the waxy cell wall of Mycobacteria. The biosyntheses of these natural products are considered attractive targets for drug design.
In search of small molecule Sfp-PPTase inhibitors, a fluorescence quenching assay was developed for detection of Bacillus subtilis Sfp-PPTase enzymatic activity in a miniaturized high-throughput format. The consensus ybbr acceptor peptide […] was N-terminally labeled with Black Hole Quencher-2 (BHQ-2) and used in combination with rhodamine-labeled coenzyme A as a co-substrate.
Inhibition of Sfp-PPTase was detected by recording the fluorescence intensity change over a 30-minute reaction period at a 525 nm excitation and 598 nm emission. Reagents were supplied by Michael Burkart and Timothy Foley, University of California at San Diego.
This BioAssay deposition is for validation of the developed Sfp-PPtase assay.
Assay Buffer: 50 mM Hepes-Na pH 7.6, 10 mM MgCl2, 0.01% Nonidet P-40, and 0.01% BSA.
3 uL of Sfp-PPTase enzyme (final concentration 15 nM) and 1 uL of substrate mixture (final concentration for rhodamine-CoA and BHQ-2-YbbR 5 uM and 12.5 uM, respectively) dispensed in columns 1, 2, 5 - 48. Columns 1 and 2 used to generate neutral control (uninhibited reaction)
Three uL of reagents, consisting of buffer (in columns 3 and 4 as negative control) and Sfp-PPTase (in columns 1, 2, 5 - 48) were dispensed into 1,536-well Greiner black solid bottom plate. Compounds (23 nL) were transferred via Kalypsys pintool equipped with 1,536-pin array. The plate was incubated for 15 min at room temperature, followed by the addition of 1 uL substrate to start the reaction. The plate was then centrifuged at 1000 rpm for 15 seconds, and the fluorescence intensity recorded on a ViewLux High-throughput CCD imager (Perkin-Elmer) using standard BODIPY optics (525 nm excitation and 598 nm emission). The plate was then incubated for 30 minutes, and a second read on the ViewLux was performed. The fluorescence intensity difference over the 30-minute period was used to calculate the respective reaction rate for each well.
(Quantitative high-throughput screening tests each substance at several concentrations.)
Turning to `CCS(=O)(=O)Nc1ccc(C(=O)NCCSc2ccccc2)cc1`, the largest response in the series, negative = inhibition was 22%. Consider `CC1(C)CC(=O)c2cnc3nc4ccccc4n3c2C1`, for which the Potency was 50.1 µM (active).

As for `O=c1/c(=C/c2ccc(CNS(=O)(=O)c3ccccc3)o2)sc2n1CCN=2`, the Potency is 50.1 µM (active). As for `O=C(CC(n1cncn1)C(Cl)(Cl)Cl)c1ccc([N+](=O)[O-])cc1` (configuration not stated), the Potency is 44.7 µM (active). Take `CNC(=O)[C@]1(C(F)(F)F)C[C@H](CCc2ccccc2)CCCO1`: the largest response in the series, negative = inhibition is -10.7%. Consider `CC(C)c1nc(CNC(=O)CC2C(=O)NCCN2Cc2cccc(F)c2F)cs1` (configuration not stated), for which the largest response in the series, negative = inhibition is 7.23%.

Turning to `Cc1cnc(CNc2ncncc2-c2ccccc2Cl)cn1`, the Potency was 79.4 µM (active). For the compound `COCCNC(=S)Nc1cc(S(=O)(=O)N2CCOCC2)ccc1N1CCCCC1`, the Potency was 1 µM (active).

As for `COc1cc(OC)c(OC)cc1CN1CCN(C(=O)c2cccc3ccccc23)CC1`, the largest response in the series, negative = inhibition was -29.2%. On the same count and under the same terms, under `CCCn1c(SCC(N)=O)nnc1C(C)C` stands 10.5%; under `CC(C)N(C(=O)Cn1cc(S(=O)(=O)CC(=O)N2CCOCC2)c2ccccc21)C(C)C`, 4.5%. Take `CCSc1nc(-c2ccc(OC)cc2)cc(-c2ccc(OC)cc2)c1C#N`: the largest response in the series, negative = inhibition is 4.06%. Same read-out and setting: with `COc1ccccc1C1CCN(C(=S)Nc2ccc(Br)cc2)CC1` the figure was 16.1%; with `O=C(/C=C/c1ccc(Cl)cc1Cl)NCc1ccco1`, -1.31%; with `N#Cc1ccccc1CN1C(=O)S/C(=C/c2cccn2-c2cccc(C(=O)O)c2)C1=O`, -18.1%.

For the compound `CC(=O)OC(COc1ccc(F)cc1)Cn1cnc2ccccc21` (configuration not stated), the largest response in the series, negative = inhibition was -2.66%. On the same count and under the same terms, with `CCc1ccc(-n2c(=S)sc3c(=O)n(-c4ccccc4OC)c(=S)[nH]c32)cc1` the figure was -10.9%; with `NS(=O)(=O)c1ccc(NC(=S)NC(=O)c2cccc(Br)c2)cc1`, -13.6%. `Cc1ccc(CNC(=O)C(=O)c2cn(CC(=O)N3CCOCC3)c3ccccc23)cc1`: the largest response in the series, negative = inhibition is 6.58%.

As for `COc1cccc(NC(=O)C2C(c3ccccc3)C2(Cl)Cl)c1` (configuration not stated), the largest response in the series, negative = inhibition is 11.1%. Still for that read-out and setting: under `COc1ccc(-c2nc3c(s2)CCc2onc(-c4ccc(OC)cc4)c2-3)cc1` stands 4.62%. On to `COc1ccc(C(=O)O/N=C(\N)c2ccccn2)cc1[N+](=O)[O-]`, for which the largest response in the series, negative = inhibition was 9.71%.
